Screening results (PubChem)
Compounds with a hit are over-represented: about 2.2% of the library has one in this group of screens.
MRP resist rev: reversal of MRP1-mediated doxorubicin resistance, primary screen, H69AR cells, doxorubicin co-treatment. H69AR cells + 2 uM doxorubicin, CellTiter-Glo, 72 h. differential viability (reversal), % at 10 µM. 85,000 tested, 0.04% active;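 active = viability drop by adding the cancer drug above about 55%, with treated viability meeting a 40% cutoff, limit read from the data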;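 note: viability without doxorubicin minus viability with 2 µM doxorubicin for each compound; larger differential means the compound sensitizes cells more to doxorubicin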
PLAP activator: PLAP enzyme activators, biochemical, luminescence, HTS; Alkaline phosphatase, placental type (Homo sapiens), P05187; activation fold at 20 µM; purified PLAP enzyme, luminescent substrate read-out; active compounds read high; 96,000 tested, 1.2% active; AID 696, 2007; in the data active = activation fold above about 2
Target sequence (P05187 whole entry, looked up): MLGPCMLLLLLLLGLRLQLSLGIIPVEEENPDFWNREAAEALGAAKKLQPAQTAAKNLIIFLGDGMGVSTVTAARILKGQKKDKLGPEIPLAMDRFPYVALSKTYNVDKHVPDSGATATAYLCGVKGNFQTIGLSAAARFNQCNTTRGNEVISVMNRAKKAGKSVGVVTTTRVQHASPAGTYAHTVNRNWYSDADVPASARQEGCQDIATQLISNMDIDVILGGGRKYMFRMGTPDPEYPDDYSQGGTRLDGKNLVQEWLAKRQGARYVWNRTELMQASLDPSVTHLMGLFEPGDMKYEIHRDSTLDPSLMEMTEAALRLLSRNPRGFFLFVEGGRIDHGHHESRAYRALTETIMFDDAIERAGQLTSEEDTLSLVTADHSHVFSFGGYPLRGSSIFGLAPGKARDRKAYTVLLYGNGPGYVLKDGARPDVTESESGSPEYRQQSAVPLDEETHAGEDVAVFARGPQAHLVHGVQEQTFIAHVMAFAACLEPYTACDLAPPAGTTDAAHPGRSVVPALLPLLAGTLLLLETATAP
PTPN22 act: LYP phosphatase activators, primary screen, biochemical, DiFMUP fluorescence, 2 µM. Tyrosine-protein phosphatase non-receptor type 22 (Homo sapiens), Q9Y2R2. recombinant LYP; 0 = plate median, 100 = signal doubled. activation, % at 2 µM. 96,000 tested, 0.11% active;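 active = activation at 2 µM above a set limit, the mean plus 5 SD, cut at about 37% in these data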
PTPN22 inh 2: PTPN22 phosphatase inhibitors, primary screen, biochemical, DiFMUP fluorescence, 2 µM | AID 640, 2007 | 96,000 tested, 0.21% active | inhibition, % at 2 µM | recombinant LYP catalytic domain | Tyrosine-protein phosphatase non-receptor type 22 (Homo sapiens), Q9Y2R2;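 active = inhibition at 2 µM at or above a set limit, the screen mean plus 3 SD, cut at about 24% in these data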;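 note: 0% = DMSO with enzyme and 100% = enzyme fully blocked by orthovanadate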
MRP-1 activ: H69AR viability gain despite doxorubicin, primary screen, MRP-1 activator project, H69AR cells, CellTiter-Glo | viability rescue | viability increase, % at 10 µM | 140,000 tested, 0.61% active;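 active = viability gain under doxorubicin at or above a set limit, the compound median plus 3 SD, cut at about 4.7% in these data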;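 note: MRP-1 overexpressing cells given doxorubicin 25 µM after compound pretreatment; 18-22 h compound pretreatment then 72 h with doxorubicin before readout; 0% = doxorubicin-only wells and 100% = vehicle-treated cells without doxorubicin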
FAK blocker: FAK kinase inhibitors, primary screen, biochemical; Focal adhesion kinase 1 (Homo sapiens), Q05397; 97,000 tested, 0.84% active; AID 727, 2007; biochemical FAK kinase activity assay; inhibition, %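 (tested at 7 µM)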; in the data active = inhibition above about 19%;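 note: 0% = DMSO and 100% = reference compound high control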
* marks the source's active call; other numbers are inactive results; nt = no result given.

SMILES	MRP resist rev	PLAP activator	PTPN22 act	PTPN22 inh 2	MRP-1 activ	FAK blocker
COc1ccc(-n2nnnc2SCC(=O)c2ccc(O)c(O)c2)cc1	-55	0.4	-38	35*	-1	-3
Cc1cc(C)c2[nH]c(=O)c(CN(CC3CCCO3)S(=O)(=O)c3ccc4c(c3)OCCO4)cc2c1 (stereo not given)	-4	1.7	0	-2	1	-1
Cc1c(Br)c([N+](=O)[O-])nn1CC(=O)Nc1ccc(Cc2ccncc2)cc1	nt	nt	nt	nt	-1	nt
O=C(NNC1=C(C(=O)C(F)(F)F)CCC1)c1cccc(O)c1	-12	nt	0	1	0	-2
COc1ccc2[nH]c(=S)[nH]c2c1	11	2.6*	5	-8	-1	1
C=CCNC(=S)NNC(=O)c1cccn(Cc2ccc(Cl)c(Cl)c2)c1=O	nt	1	-25	28*	-1	-4
Cc1ccccc1Cn1ccc(NC(=O)CCSc2nc(-c3ccco3)cc(C(F)(F)F)n2)n1	11	0.9	-21	25*	-1	-1
COCCCNC(=O)c1sc2ncnc(N3CCc4ccccc4C3)c2c1C	-47	nt	0	-3	-4	23*
COc1ccc(CN=C2NC(=O)CC(C(=O)Nc3ccccc3C)S2)cc1 (stereo not given)	nt	nt	nt	nt	6.0*	nt
CC1(C)C(N(O)C(=O)Nc2ccc(Cl)cc2)N(c2ccc(Cl)cc2)C(=O)N1CC(=O)NN (stereo not given)	-1	2*	-6	9	-3	0
CC(=O)N1CCN=C1SCc1ccccc1Cl	2	1.1	-3	0	3	3
COc1cccc(/C=N/NC(=O)c2cc(-c3cccn3C)n[nH]2)c1O	nt	nt	nt	nt	7.1*	nt
COc1cccc(/C=N/NC(=O)C(=O)NCc2ccco2)c1O	nt	1.7	2	-5	6.0*	-5
Cc1cccc(C)c1NC(=O)CSc1nnc([C@@H]2CCCN2C(=O)OC(C)(C)C)o1	0	1.2	nt	nt	0	nt
COCCn1c(C)cc(/C=C2/NC(=O)N(c3ccc(Cl)cc3)C2=O)c1C	nt	nt	nt	nt	-1	nt
COC(=O)c1ccc(NC(=O)CSc2nccn2CCc2ccccc2)cc1	2	0.9	6	-4	-2	0
CN(C)c1nc(N)c([N+](=O)[O-])c(NCCO)n1	nt	nt	nt	nt	-2	nt
CCOc1cc(C(c2c(C)[nH][nH]c2=O)c2c(C)[nH][nH]c2=O)ccc1OCc1ccc([N+](=O)[O-])cc1	3	2.7*	-2	4	-2	-1
COc1ccc(/C=N/NC(=O)C2C(=O)NCC2c2ccccc2)c(OC)c1 (stereo not given)	nt	nt	nt	nt	-1	nt
Cc1ccc(NC(=O)CCC(=O)N/N=C/C=C/c2ccccc2)cc1	nt	nt	nt	nt	-1	nt
Cc1nnc(NC(=O)NC(C)N2C(=O)C3C4C=CC(C4)C3C2=O)s1 (stereo not given)	nt	1	3	-5	-1	0
Cn1c(CSc2ncn[nH]2)nc2ccccc21	-18	2.8*	0	-2	4	1
Cc1ccc(S(=O)(=O)NNC(=O)C(=O)NNc2ccccn2)cc1	nt	2.4*	-4	8	1	-5
Cc1noc(/C=C/N(C)C)c1S(=O)(=O)N1CCCC(C(=O)NCc2cccs2)C1 (stereo not given)	3	1.1	-15	12	10*	-2
COc1ccc(-n2c(O)cnc2Nc2nc(C)cc(C)n2)cc1OC	0	2.7*	0	0	-1	-2
SMILES	MRP resist rev	PLAP activator	PTPN22 act	PTPN22 inh 2	MRP-1 activ	FAK blocker
Nc1c(C(=O)NCc2ccco2)c2nc3ccccc3nc2n1CCc1ccc(F)cc1	-6	2*	-5	5	-5	1
COc1ccc(C2=Nc3ccc(Br)cc3C(c3ccccc3)N2CC(=O)NN)cc1 (stereo not given)	nt	nt	nt	nt	4.8*	nt
Cc1ccc(NC(=S)NNC(=O)c2c(Cl)c(C)nn2C)cc1	nt	nt	nt	nt	-1	nt
COc1ccc(CNC(=O)COC(=O)[C@H](Cc2c[nH]c3ccccc23)NC(=O)c2cccs2)cc1	nt	nt	nt	nt	1	nt
O=C(Nc1ccc(F)cc1)c1ccccc1S(=O)(=O)c1ccccc1[N+](=O)[O-]	nt	nt	nt	nt	-4	nt
CCCn1nnc(NC(=O)c2cccc(OCc3ccccc3)c2)n1	-1	0.9	11	-8	-2	3
